13 molecules from PubChem BioAssay (NCI) can be followed below.

Some test systems named below: NCI-H23 lung; NCI-H226 lung; NCI-H322M lung; HOP-62 NSCLC; NCI-H460 lung; HOP-92 NSCLC; NCI-H522 lung; A549/ATCC NSCLC; 786-0 renal; COLO 205 colon.
Holding throughout (assay): NCI-60 one-dose screen, 48 h (100 = growth as untreated, 0 = no growth, -100 = all killed)
Common to all, as to conditions: 10 µM unless noted

Compounds without any hit were thinned out: in the full panel of roughly 83,000, 20% have a hit.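 48-hour exposure, single concentration, 96-well plates; percent growth endpoint where 0 means no net growth. Active: below 10.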 A number with no mark means an inactive call. Active and inactive are the calls of the source.

Consider `COc1cc(-c2nn(-c3ccccc3)cc2-c2ccnc(NCCNS(=O)(=O)c3ccc(Cl)cc3)n2)ccc1Cl`, for which the growth in the assay with NCI-H23 lung was 47.4%; with NCI-H226 lung it was 30.8%; in the assay on NCI-H322M lung, 68.8%; in the assay with HOP-62 NSCLC, 48%; in the assay with NCI-H460 lung, 19%; in the assay on HOP-92 NSCLC, 48.8%. Moreover, the growth in the assay on NCI-H522 lung is 42.2%; in the assay on A549/ATCC NSCLC, 13.3%; in the assay with 786-0 renal, 28.9%; in the assay with COLO 205 colon, 17.2%.
`COc1ccc(/C=C/c2c(C(=O)/C=C/c3ccc(F)cc3)c(C)nc3ccccc23)cc1`: the growth with NCI-H23 lung is 47.8%; in the assay with NCI-H226 lung, 67.3%; in the assay with NCI-H322M lung, 82.7%; in the assay on HOP-62 NSCLC, 57.5%; with NCI-H460 lung, 15.9%; in the assay on HOP-92 NSCLC, 73.5%. The growth with NCI-H522 lung is 43.9%; with A549/ATCC NSCLC it was 91.6%; in the assay on 786-0 renal, 65.4%; with COLO 205 colon, 79.8%.
Turning to `COc1ccc(-c2nc(SCCC(C)C)nc(N/N=C\c3cccc(Cl)c3)c2C#N)cc1`, the growth is 82.6% in the assay on NCI-H23 lung; 90% in the assay with NCI-H226 lung; 55.8% with NCI-H322M lung; 49.7% in the assay with HOP-62 NSCLC; 15.2% in the assay on NCI-H460 lung; 62.5% with HOP-92 NSCLC. The growth was 71.3% in the assay with NCI-H522 lung, 59.7% in the assay with A549/ATCC NSCLC, 43.2% in the assay on 786-0 renal and 81.9% in the assay on COLO 205 colon.
For the molecule `CCc1c2c(nc3ccc(OC(=O)OCc4ccc(B5OC(C)(C)C(C)(C)O5)cc4)cc13)-c1cc3c(c(=O)n1C2)COC(=O)[C@]3(O)CC`, the growth was -30.6% (active) in the assay on NCI-H23 lung; -59.9% (active) in the assay on NCI-H226 lung; 1.92% (active) in the assay with NCI-H322M lung; -10.7% (active) in the assay on HOP-62 NSCLC; -6.28% (active) in the assay with NCI-H460 lung; 9.38% (active) in the assay with HOP-92 NSCLC. Moreover, the growth in the assay on NCI-H522 lung is -28.3% (active); in the assay on A549/ATCC NSCLC, 3.37% (active); in the assay with 786-0 renal it was 11.7%; in the assay with COLO 205 colon, 7.72% (active).
Regarding `COc1ccc(-c2csc(C3=C(O)CN(CCCN4CCCC4=O)C3=N)n2)cc1OC`, the growth in the assay on NCI-H23 lung is 94.5%; in the assay on NCI-H226 lung, 97.2%; in the assay with NCI-H322M lung, 109%; in the assay with HOP-62 NSCLC, 90.2%; in the assay on NCI-H460 lung, 113%; in the assay with HOP-92 NSCLC, 62.8%. For the same molecule, the growth in the assay on NCI-H522 lung was 119%; in the assay with A549/ATCC NSCLC it was 91.6%; with 786-0 renal, 99.3%; in the assay on COLO 205 colon it was 106%.
Turning to `Cn1c(=O)c2[nH]c(NN)nc2n(C)c1=O`, the growth was 107% in the assay with NCI-H23 lung; 106% in the assay with NCI-H226 lung; 118% in the assay with NCI-H322M lung; 120% in the assay with HOP-62 NSCLC; 101% in the assay on NCI-H460 lung; 95.7% with HOP-92 NSCLC. For the same molecule, the growth is 99.9% with NCI-H522 lung, 106% with A549/ATCC NSCLC, 98.7% in the assay on 786-0 renal and 109% in the assay with COLO 205 colon.
As for `COc1ccc2nc(NNC(=O)c3cnccn3)c3cccn3c2c1`, the growth with NCI-H23 lung is -24.3% (active); in the assay on NCI-H226 lung, 14.9%; in the assay with NCI-H322M lung, 8.34% (active); with HOP-62 NSCLC, 7.91% (active); in the assay on NCI-H460 lung it was -2.09% (active); in the assay on HOP-92 NSCLC it was 29.3%. The growth in the assay with NCI-H522 lung was -2.64% (active); in the assay on A549/ATCC NSCLC it was 9.52% (active); in the assay on 786-0 renal it was -12% (active); in the assay with COLO 205 colon it was -27% (active).
As to `O=C(c1ccccc1)N1N=C(c2ccccc2)CC1c1nnc2n(Cc3ccccc3)c(=O)c3c4c(sc3n12)CCCC4` (stereo not given), the growth is 116% with NCI-H23 lung; 110% in the assay on NCI-H226 lung; 89.4% in the assay on NCI-H322M lung; 98% in the assay on HOP-62 NSCLC; 107% with NCI-H460 lung; 95.3% with HOP-92 NSCLC. The growth in the assay on NCI-H522 lung was 91.6%; in the assay with A549/ATCC NSCLC, 89.3%; in the assay on 786-0 renal it was 101%; in the assay on COLO 205 colon, 117%.
Regarding `O=c1ssc(Cl)c1-c1ccccc1`, the growth in the assay on NCI-H23 lung was 99.5%; with NCI-H226 lung, 99.1%; with NCI-H322M lung, 105%; in the assay on HOP-62 NSCLC, 98.1%; with NCI-H460 lung, 99%; in the assay on HOP-92 NSCLC it was 72.5%. Also, the growth in the assay on NCI-H522 lung is 112%; in the assay with A549/ATCC NSCLC, 106%; in the assay on 786-0 renal, 107%; in the assay with COLO 205 colon it was 85.1%.
As to `NC(=S)Nc1cccc(O)c1`, the growth is 90.6% with NCI-H23 lung; 96.9% with NCI-H226 lung; 88.9% in the assay with NCI-H322M lung; 89.8% with HOP-62 NSCLC; 104% with NCI-H460 lung; 98.9% in the assay with HOP-92 NSCLC. The growth in the assay on NCI-H522 lung was 93.1%; with A549/ATCC NSCLC, 99.8%; in the assay on 786-0 renal, 100%; in the assay on COLO 205 colon it was 129%.
Consider `COc1ccc(N=Nc2ccc(O)c(=O)cc2)cc1`, for which the growth was 2.37% (active) with NCI-H23 lung; 4.29% (active) with NCI-H226 lung; 25.2% with NCI-H322M lung; 19.1% with HOP-62 NSCLC; 2.64% (active) in the assay on NCI-H460 lung; 19.4% in the assay with HOP-92 NSCLC. Besides, the growth in the assay on NCI-H522 lung was 0.606% (active); in the assay with A549/ATCC NSCLC, 5.6% (active); in the assay with 786-0 renal, 19.5%; with COLO 205 colon it was 26.3%.
On to `Cc1ccc2c(c1)Sc1c(ccc3ccccc13)N2`, for which the growth with NCI-H23 lung is 74.7%; in the assay with NCI-H226 lung, 75.4%; in the assay with NCI-H322M lung it was 90%; in the assay with HOP-62 NSCLC, -2.75% (active); in the assay with NCI-H460 lung, 20.8%; in the assay with HOP-92 NSCLC it was 75.3%. The growth with NCI-H522 lung is 61.3%; with A549/ATCC NSCLC, 59%; in the assay with 786-0 renal, 18.1%; with COLO 205 colon it was 91.5%.
With `COC(=O)[C@]12CC[C@@H](C)[C@H](C)[C@@H]1C1=CC[C@@H]3[C@@]4(C)C(C=O)=C[C@@](C)(COC(=O)c5ccco5)C4=CC[C@@]3(C)[C@]1(C)CC2`, the growth in the assay on NCI-H23 lung is 8.23% (active); in the assay with NCI-H226 lung, 19.1%; in the assay with NCI-H322M lung it was 39.6%; in the assay with HOP-62 NSCLC, 7.71% (active); in the assay with NCI-H460 lung, 2.11% (active); with HOP-92 NSCLC, -15.5% (active). In addition, the growth was -6.14% (active) in the assay with NCI-H522 lung, 8.76% (active) in the assay on A549/ATCC NSCLC, -8.17% (active) with 786-0 renal and -55.8% (active) with COLO 205 colon.
